ELG1 genotox: genotoxicity induction in ELG1-luciferase HEK293T cells. HEK293T ELG1-luciferase reporter, luminescence, 16 h. Potency, µM (top dose mostly 46 µM), for the others: at the top dose activity change, positive = activation, most hits filed as activators. 330,000 tested, 1.3% active. AID 504466; further: % of control where 0% means no effect; nearly all actives have a fitted effect of over 60% in size
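Reporter readout depends on ELG1 protein level, which increases with genetic stress. After 16 hr compound exposure at 37 °C, luciferase activity was quantified using ONE-Glo.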
SMN2 splice enh: enhancers of SMN2 splice variant expression; HEK293 SMN2-luciferase splicing reporter, luminescence, 30-36 h; Potency, µM (highest dose often 46.1 µM), for the others: top-dose activity change, positive = activation, usual class: activators; 210,000 tested, 2.8% active; further: % of control where 0% means no effect; nearly all actives have a fitted effect of over 55% in size
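HEK293 cells carry an SMN2 […]–luciferase reporter in which exon 7 inclusion puts luciferase in frame. Cells were plated 10-12 h before compound addition, then incubated 30-36 h at 37C. ONE-Glo luminescence was read; sodium butyrate at 4.5 mM final served as control.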
Rab9 promoter act: activators of Rab9 promoter. Huh7 Rab9 promoter-luciferase reporter, luminescence, 24 h. Potency, µM (top dose mostly 9.22 µM), for the others: top-dose activation, negative = inhibition, most hits filed as activators. 320,000 tested, 2.8% active. AID 485297; further: % of control where 0% means no effect; nearly all actives have a fitted effect of over 60% in size
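Huh7 cells stably carrying Rab9 promoter–luciferase reporter, plated 1500 cells/well, compound added after 2 h and incubated 24 h at 37 °C; luciferase luminescence then read after 10 min with detection reagent.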
Luc counter: counter-screen: inhibitors of Kinase-Glo firefly luciferase. Potency, µM (highest dose often 38.3 µM), without a hit: at the highest dose activity change, negative = inhibition, hits mostly inhibitors. Q27757. 200,000 tested, 0.28% active. Kinase-Glo luciferase, ATP luminescence, 8 min. AID 1379; further: on the % scale 0 is the no-effect control and ±100 the full control effect; nearly all actives have a fitted effect of over 60% in size
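Inhibition of Kinase-Glo luciferase light generation was assessed at 10 uM ATP in pH 7.2 imidazole buffer, with luminescence measured after eight minutes at ambient temperature.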
FLuc counter: firefly luciferase modulation, counter-screen for miR-21 project; purified FLuc, Km substrates, luminescence inhibition; Potency, µM (series often up to 57.5 µM), inactives show at the highest dose activity change, negative = inhibition, most hits filed as inhibitors; 360,000 tested, 6.9% active;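 further: plate controls were vehicle for no effect and reference inhibitor for full effect; nearly all actives have a fitted effect of over 55% in size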
Target sequence (P08659 whole entry, looked up): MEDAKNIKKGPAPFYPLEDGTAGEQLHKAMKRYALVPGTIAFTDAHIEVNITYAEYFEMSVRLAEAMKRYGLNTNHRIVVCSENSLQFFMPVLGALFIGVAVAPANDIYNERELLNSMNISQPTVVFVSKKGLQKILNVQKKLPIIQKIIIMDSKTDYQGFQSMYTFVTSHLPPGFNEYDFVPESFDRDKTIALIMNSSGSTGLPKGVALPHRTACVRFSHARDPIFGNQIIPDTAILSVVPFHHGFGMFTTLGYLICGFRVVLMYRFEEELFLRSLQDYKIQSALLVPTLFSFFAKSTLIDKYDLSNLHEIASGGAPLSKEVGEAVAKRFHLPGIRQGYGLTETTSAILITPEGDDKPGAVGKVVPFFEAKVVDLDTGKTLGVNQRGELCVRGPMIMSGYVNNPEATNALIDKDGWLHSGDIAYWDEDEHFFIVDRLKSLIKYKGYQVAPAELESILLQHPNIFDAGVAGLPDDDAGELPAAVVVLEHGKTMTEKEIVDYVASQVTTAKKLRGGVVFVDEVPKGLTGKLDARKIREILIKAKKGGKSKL
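Purified P. pyralis luciferase (10nM final) with 10uM D-luciferin and 10uM ATP (Km levels) in 50mM Tris acetate pH 7.5, 10mM Mg acetate, 0.01% Tween-20, 0.05% BSA; qHTS 6-point titration, ~60 µM downward; luminescence read.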
NPC1 prom act: activators of NPC1 promoter; 320,000 tested, 2.4% active; AID 485313; Huh7 NPC1 promoter luciferase reporter, 24 h; Potency, µM (doses to about 9.22 µM), for inactives: top-dose activation, most hits filed as activators; further: % of control where 0% means no effect; nearly all actives have a fitted effect of over 60% in size
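Stable NPC1-promoter luciferase Huh7 line; cpd (DMSO) 24 h, 37 °C, 5% CO2; Amplite luciferase reagent 10 min RT; luminescence readout. qHTS format.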
The depositor's hits bear a star; ? = inconclusive; · = no result given; [ ] = dose if it differs, or a comment. Sampled rows, rich in hits. Any-hit rate of the full collection: about 7.4%. The call rests on the fitted dose curve; in most records, active means well fitted curve in the direction sought with a large enough effect; inconclusive means small, poorly fitted or top-dose-only effect, or another doubt; inactive means no such curve, though single readings can be large; an effect the other way counts as inactive or inconclusive. Potency means the concentration at half of the fitted maximal effect.

SMILES	ELG1 genotox	SMN2 splice enh	Rab9 promoter act	Luc counter	FLuc counter	NPC1 prom act
Cc1cc(=O)n2[nH]c(N)c(N=Nc3ccccc3F)c2n1	-9%	-21%	-1%	-3%	?	-4%
Cc1ccc(/C=N/NC(=O)c2cccc(NC(=O)c3ccccc3C)c2)o1	0%	·	-1%	·	?	3%
CCC1CCCCN1C(=O)c1cc(-c2ccc(Cl)c(Cl)c2)on1 (stereo unspecified)	?	48%	?	-2%	19µM*	?
CCN(CC)CCn1c2c(c(SCC(=O)Nc3cccc(C(F)(F)F)c3)nc1=O)CCC2	·	·	·	·	-5%	·
c1ccc(COc2ccc(OCCCn3cncn3)cc2)cc1	4.1µM*	10µM*	2.5µM*	0%	4.3µM*	1.6µM*
CCC(CC)C(=O)Nc1c(C(=O)N2CCN(c3ccccc3F)CC2)oc2ccccc12	·	·	·	·	-15%	·
Cc1cc(NCCCn2ccnc2)n2nc(-c3ccc(Cl)cc3)cc2n1	13%	3%	21%	-2%	?	?
COC(=O)CSc1ncc(S(=O)(=O)c2ccccc2)c(=O)[nH]1	-3%	·	-4%	·	4%	1%
CCOc1ccc(NC(=O)CNc2ccc(C)cc2Cl)cc1	2%	-8%	-5%	2%	9.5µM*	-1%
COc1ccc2c(OC)cc(-c3ccccc3)nc2c1	-1%	-35%	1%	2%	-22%	-6%
COc1cc(NC(=O)c2ccc(Br)o2)c(C(=O)O)cc1OC	2%	18%	-1%	0%	21µM*	-1%
COC(=O)C[C@H]1c2ccccc2[C@H]2C(=C[C@@H](C)[C@H]3C(=O)N(O)C(=O)[C@H]32)N1C(=O)OC	·	2%[9.22 µM]	·	-3%[7.66 µM]	·	·
COc1ccc(/C=C/c2cc(C(=O)O)c3ccccc3n2)cc1	-15%	·	?	·	0.067µM*	?
O=C(CSc1nccn1-c1ccccc1)Nc1nc2ccccc2s1	·	·	·	·	24µM*	·
Cc1ccc(NC(=O)Nc2cccc(Cl)c2)c(C(=O)O)c1	8%	-7%	-5%	6%	12µM*	18%
CN(C)c1ccc(/C=N/NC(=S)NCc2ccco2)cc1	7%	-3%	-2%	0%	?	10%
CC(C)c1ccc(S(=O)(=O)c2nnn3c2nc(N2CCOCC2)c2sccc23)cc1	·	·	·	·	0%	·
COc1ccc(N2C(=O)Cc3cc(OC)c(OC)cc3C2c2ccc(F)cc2)cc1 (stereo unspecified)	·	4%	·	·	6%	·
O=C(COc1ccccc1Cl)NC(=O)NC1CCCCC1	5%	·	-3%	·	?	8%
O=C(Nc1ccc(O)cc1)/C(=C\C=C\c1ccccc1)NC(=O)c1ccccc1	-9%	·	2%	·	9.5µM*	-3%
O=C(Nc1ccc(-c2csc(Nc3ccccc3)n2)cc1)c1ccccc1	10%	·	0%	·	13µM*	-4%
Cc1oc2ccc(O)c(CN3CCOCC3)c2c1C(=O)Nc1ccc(C(C)C)cc1	·	-23%	·	·	2%	·
Nc1ccc(-c2nc3c(ccc4ccccc43)[nH]2)cc1	?	·	?	·	2.4µM*	?
Cc1ccc(C)c(N2CCN(C(=O)Cn3c(-c4cccs4)cc4ccccc43)CC2)c1	·	·	·	·	-7%	·
Cc1ccc(NC(=S)N2CCSC2c2cccs2)cc1 (stereo unspecified)	11%	-11%	0%	-4%	15µM*	3%
SMILES	ELG1 genotox	SMN2 splice enh	Rab9 promoter act	Luc counter	FLuc counter	NPC1 prom act
Oc1ccc2ccccc2c1/C=N/Nc1nnc(-c2ncc[nH]2)c2ccccc12	17%	-116%	-30%	-6%	3.4µM*	-18%
COc1cc(/C=C2/C(=O)NN(c3ccc(F)cc3)C2=O)cc(Cl)c1O	0%	·	0%	·	21µM*	-1%
CCCSc1nc2c3c(sc2c(=O)[nH]1)CC(C)(CC)OC3 (stereo unspecified)	4%	9%	3%	4%	5.4µM*	5%
Clc1cccc(Cl)c1/C=C/c1nc2ccccc2[nH]1	?	11µM*	4.5µM*	-22%	0.67µM*	3.5µM*
CC(C)CCn1c(SCc2ccc(F)cc2Cl)nc2ccsc2c1=O	·	·	·	·	-2%	·
Cc1nc(N2CCOCC2)c2nc(-c3ccccc3)n(CCCN3CCOCC3)c2n1	·	?	·	-1%	·	·
O=C(CC(Nc1cccc(Cl)c1Cl)C(=O)O)c1ccccc1 (stereo unspecified)	?	-5%	8%	2%	?	-4%
COc1ccc(C(=O)NN/C(=N/S(=O)(=O)c2ccc(C)cc2)c2ccccc2)cc1	?	·	2.5µM*	·	5.4µM*	2.8µM*
CCSC1=C(C#N)C(c2ccc(C)s2)CC(=O)N1 (stereo unspecified)	0%	0%	5%	-11%	27µM*	3%
Cc1ccc(Nc2nc(N)nc(CSc3nc4ccccc4s3)n2)cc1	-7%	-1%	0%	2%	-26%	3%
CC(=O)c1ccc(CCCCCCCCCC(=O)O)s1	0%	9%	-4%	3%	?	-1%
Cc1ccc(NC(=O)CN2C(=O)N/C(=C/c3cc(C)n(-c4cccc(C(=O)O)c4)c3C)C2=O)cc1	3%	4%	0%	-3%	?	-5%
c1ccc(COc2ccc3nocc3c2)cc1	?	·	2µM*	·	7.6µM*	3.2µM*
Cc1csc(NC(=O)c2ccncc2)n1	1%	·	8%	·	?	-1%
CCc1c(C)sc(NC(=O)c2noc(C)c2[N+](=O)[O-])c1C#N	3%	-25%	3%	2%	11µM*	-2%

Bioassay records deposited in PubChem by National Center for Advancing Translational Sciences (NCATS).
